Only a selection was taken, and hits are over-represented in it overall.
Tgondii IFNg: T. gondii growth inhibition with IFN-gamma, primary screen, cell-based | Toxoplasma gondii growth in IFN-gamma-treated host cells; stronger effect = lower value | activity change, negative = inhibition, % (test concentration not listed) | actives 3.8% (n = 69,000); in the data active means activity change below about -70%, passing the limit was not always enough;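 further: host cells are HeLa cells infected with Toxoplasma gondii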
An asterisk follows results filed as active; i = inactive; ! = not active in a repeat.

SMILES	Tgondii IFNg
CCn1c(SCc2nc(-c3cccc(Cl)c3)oc2C)nc2c(=O)[nH]cnc21	165
Cc1cc(C(F)(F)F)nc(CCn2ccnc2-c2nc[nH]c2C)n1	-3
CC[C@H](C(=O)N1CCCC[C@H]1C(=O)O[C@H](CCc1ccc(OC)c(OC)c1)c1cccc(OCC(=O)NCCNC(=O)COc2cccc([C@@H](CCc3ccc(OC)c(OC)c3)OC(=O)[C@@H]3CCCCN3C(=O)[C@@H](CC)c3cc(OC)c(OC)c(OC)c3)c2)c1)c1cc(OC)c(OC)c(OC)c1	-72*
O=C(CCCCCCC(=O)Nc1cccnc1)NO	-84*
O=C(NC1CC1)c1cc2n(n1)CCN(C(=O)Cc1[nH]nc3ccccc13)C2	2
C[C@@H]1CN([C@@H](C)CO)S(=O)(=O)c2ccc(-c3ccc(F)cc3)cc2O[C@@H]1CN(C)Cc1ccccc1C(=O)O	214
C=C1SC(Nc2c(C)cccc2C)=NC12CCCCC2	-81*
O=C(C[C@H]1CC[C@H](NC(=O)c2ccc(F)cc2)[C@H](CO)O1)NCCc1ccccc1	-15
CCC(=O)N1CCC2(CC1)C(=O)Nc1ccc(C(=O)NC3CC3)cc12	3
CCCCC(=O)Nc1ccc(NC(=O)c2cccc(O)c2C)cc1	52
O=C(CSc1nnc(-c2ccco2)o1)N1c2ccccc2Sc2ccc(Cl)cc21	15
COc1cccc(COC2CN(CCc3ccccc3)C(=O)CN(C(=O)c3cncs3)C2)c1 (stereo not drawn)	-18
COC(=O)C[C@@H]1CC[C@H]2[C@@H](COC[C@H](O)CN2S(=O)(=O)c2ccccc2OC)O1	-3
CS(=O)(=O)N1C[C@H]2COC[C@@]2(C(=O)NCc2ccccn2)C1	-9
O=C(O)c1ccccc1O	7
O=C(NO)c1ccccc1O	-9
COc1ccc(-c2nc3n(c(=O)c2C#N)CCCS3)cc1	44
CN(Cc1ccc2nsnc2c1)Cc1cnn2cccnc12	-4
Cc1ccc(-c2nc3cnccn3c2NCCC(=O)N2CCC(N3CCCCC3)CC2)cc1	20
COc1ccc(Cl)cc1NC(=O)Nc1ccc(-c2nc(-c3ccccc3)co2)cc1	1
COCC(=O)N1CC2(C1)[C@H](c1ccc(-c3ccc(C)cc3)cc1)[C@@H](CO)N2C(C)=O	-40
COc1ccc(CNC(=O)c2nc(Nc3ccc(C)cc3)c3ccccc3n2)cc1	-29
O=c1c(-c2cc(O)c(O)c(O)c2)coc2cc(O)c(O)c(O)c12	19
Cc1cc(-n2cnnc2CCn2cccn2)n(C)n1	8
Cc1ccc(NC(=O)N2CCc3nc(N4CCCC4)nc(C)c3CC2)cc1	43
SMILES	Tgondii IFNg
CCCN(CCC)S(=O)(=O)c1ccc(C(=O)Nc2ccc(F)cc2)cc1	-88*
Cc1noc(C[C@@H]2C[C@@H]3CN(S(=O)(=O)N(C)C)C[C@@H]3O2)n1	1
Cc1cc(C)n(Cc2nc(-c3ccc(NC(=O)c4ccccc4)cc3)oc2C)n1	1
COC(=O)c1c(NCc2ccc3c(c2)OCO3)c2cccc(Cl)c2[nH]c1=O	82
O=C(CN1CCOC1=O)N1CC(=O)N(C2CCCCC2)CC(OCc2ccccc2)C1 (stereo not drawn)	1
O=C(NCCc1csc2c1CCCC2)c1cn(CC2CCCNC2)nn1 (stereo not drawn)	-78*
C=C(C)COc1cccc(C(=O)N2CCN3CCCC3C2)c1 (stereo not drawn)	4
O=C(NCc1cnn2ccccc12)C1(c2ccccc2)CCCCC1	45
Cc1cccc(Nc2nc(C(=O)Nc3cccc(C)c3C)nc3ccccc23)c1	-40
CC(=O)N1C[C@@H]2N[C@H](C1)C2c1ccc(-c2ccccc2)cc1 (stereo partly drawn)	-12
COc1cccc(-n2c(=O)c(C(=O)NC3CCCCCC3)c(O)c3cccnc32)c1	-113*
CC[C@H](NC(C)C)[C@H](O)c1ccc(O)c2[nH]c(=O)ccc12	10
Cc1nc(-c2ccccc2)nc2sc(C(=O)c3cc4ccccc4o3)c(N)c12	2
CC(=O)N1c2ccccc2C(CSc2nc3ccccc3s2)=CC1(C)C	-22
CCC(CC)C(=O)N1CCCc2c(cnn2-c2ccc(OC)cc2)C1	-97*
Cc1cc(C)n(Cc2nc(-c3ccc(NC(=O)c4ccc(N(C)C)cc4)cc3)oc2C)n1	66
CCc1nc(OCC(=O)Nc2cccc(Cl)c2)c2ccccc2n1	4
CCn1nc(C(C)C)cc1C(=O)NCc1cnc(SC)n1C	1
CC(c1cccc(-c2ccc3[nH]c(=O)[nH]c(=O)c3c2)c1)N1CCCC1 (stereo not drawn)	-71*
CCCCCCC(=O)Nc1c2c(nc3ccccc13)N(C)CC2	3
Cc1nc(C(C)NC(=O)c2cccc(C#CC(C)(C)O)c2)n[nH]1 (stereo not drawn)	4
CC[C@@]1(C2O[C@@H](C3O[C@@](O)(CO)[C@H](C)C[C@@H]3C)C[C@@H]2C)CC[C@H]([C@]2(C)CC[C@]3(C[C@H](O)[C@@H](C)[C@@H]([C@@H](C)[C@@H](OC)[C@H](C)C(=O)O)O3)O2)O1 (stereo partly drawn)	-80*
Cc1oc(-c2ccccc2)nc1Cn1ccn2nc(-c3ccccc3)cc2c1=O	20
COc1ccc2cc1Oc1ccc(cc1)C[C@H]1c3cc(c(OC)cc3CCN1C)Oc1c(OC)c(OC)cc3c1[C@H](C2)N(C)CC3	-71*!
Cc1nc(-c2ccc(F)cc2)sc1CCNC(=O)c1cccc(C(F)(F)F)c1	-74*
COc1ccc(S(=O)(=O)N2CC3CCC2C3Oc2cccnc2)cc1 (stereo not drawn)	-4
